According to PubChem BioAssay (NCI):
Several values for one entry are separate records, joined by “and”; a condition that tells them apart may be missing. Equal entries are not always repeated. Compounds without any hit were thinned out: in the full panel of roughly 83,000, 20% have a hit.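 For each line, cells grew in 96-well plates with the test compound present at a single concentration for 48 hours.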 Activity calls are given as the source filed them. The calls were made as follows: active = growth percent below 10; inactive = the rest.

Legend:
Assay in all cases: NCI-60 one-dose screen, 48 h (100 = growth as untreated, 0 = no growth, -100 = all killed)
Conditions in all cases: 10 µM unless noted
T-47D breast = tested on: T-47D breast
BT-549 breast = tested on: BT-549 breast
MDA-MB-435 melanoma = tested on: MDA-MB-435 melanoma
SW-620 colon = tested on: SW-620 colon
MCF7 breast = tested on: MCF7 breast
HCT-116 colon = tested on: HCT-116 colon
HCC-2998 colon = tested on: HCC-2998 colon
KM12 colon = tested on: KM12 colon
MDA-MB-468 breast = tested on: MDA-MB-468 breast

Measured: growth

COc1ccc2c(c1)N=c1c-2cc2c(O)[nH]c(=S)n2c1=O
active: MDA-MB-435 melanoma 2.49% | MDA-MB-468 breast -25.9%
inactive: T-47D breast 46.4% | BT-549 breast 32.4% | SW-620 colon 47.4% | MCF7 breast 34.6% | HCT-116 colon 28.6% | HCC-2998 colon 60.1% | KM12 colon 42.7%

CC[C@]12C=CCN3CC[C@]4(C(=C(C(=O)OC)C1)Nc1cc(OC)c([C@@H]5[C@H]6O[C@H]6[C@@]6(CC)CC(C(=O)OC)=C7Nc8cc(OC)ccc8[C@@]78CCN5[C@@H]68)cc14)[C@@H]32
inactive: T-47D breast 25.7% | BT-549 breast 62.8% | MDA-MB-435 melanoma 57.6% | SW-620 colon 50.4% | MCF7 breast 17.2% | HCT-116 colon 20.5% | HCC-2998 colon 112% | KM12 colon 49.6% | MDA-MB-468 breast 28.9%

COC(=O)c1ccc(-c2c(-c3ccccc3)c(F)c3oc(C(=O)OC)c(N)c3c2-c2ccccc2)cc1
inactive: T-47D breast 64.5% | BT-549 breast 95.7% | MDA-MB-435 melanoma 101% | SW-620 colon 87.1% | MCF7 breast 75.6% | HCT-116 colon 84.3% | HCC-2998 colon 98.4% | KM12 colon 95.6% | MDA-MB-468 breast 84%

O=C(NNC(=O)c1ccc(OCc2nc3ccc(Cl)cc3[nH]2)cc1)Nc1ccc(Cl)c(C(F)(F)F)c1
active: HCT-116 colon 4.53%
inactive: T-47D breast 16.4% | BT-549 breast 64.7% | MDA-MB-435 melanoma 51.4% | SW-620 colon 65% | MCF7 breast 49.5% | HCC-2998 colon 73.9% | KM12 colon 49.1% | MDA-MB-468 breast 22.4%

OC1CCC(Cn2c(C(F)(F)F)cc3c(Cl)ncnc32)CC1 (stereo unspecified)
inactive: T-47D breast 82% | SW-620 colon 38.8% | MCF7 breast 91% | KM12 colon 86.5%
active: BT-549 breast -37.7% | MDA-MB-435 melanoma 8.29% | HCT-116 colon 1.57% | HCC-2998 colon -94% | MDA-MB-468 breast 9.1%

COc1ccc(N=Nc2c(N)nn3c(-c4ccc(OC)c(OC)c4)ccnc23)cc1
inactive: T-47D breast 62% | BT-549 breast 65.6% | MDA-MB-435 melanoma 81.9% | SW-620 colon 95.2% | MCF7 breast 84.9% | HCT-116 colon 72.5% | KM12 colon 97.9% | MDA-MB-468 breast 80.2%
active: HCC-2998 colon -35.9%

Cn1cc(-c2cc3nc(-c4cn(C)c5ncc(Br)cc45)cc(N)n3n2)c2cc(F)ccc21
inactive: BT-549 breast 44.9% | MDA-MB-435 melanoma 39.8% | SW-620 colon 26.6% | MCF7 breast 27% | KM12 colon 19.1%
active: T-47D breast 2.75% | HCT-116 colon -44.1% | HCC-2998 colon -14.5% | MDA-MB-468 breast -47.4%

O=C(NN1C(=O)/C(=C/C=C/c2ccc([N+](=O)[O-])o2)SC1=S)c1ccncc1
active: T-47D breast -59.4% | BT-549 breast -91.7% | MDA-MB-435 melanoma -83.7% | SW-620 colon -69.6% | MCF7 breast -53.4% | HCT-116 colon -41.5% | HCC-2998 colon -96.2% | KM12 colon -94.3% | MDA-MB-468 breast -73.9%

NS(=O)(=O)c1ccc(Nc2nc(SCC(=O)c3ccc(F)cc3)nc3ccccc23)cc1
inactive: T-47D breast 19.5% | BT-549 breast 44.2% | SW-620 colon 50.5% | MCF7 breast 19.1% | HCT-116 colon 39% | HCC-2998 colon 47.5% | KM12 colon 19.4% | MDA-MB-468 breast 11.4%
active: MDA-MB-435 melanoma 0.411%

CCC1(OC(=O)c2ccccc2SSCCOC(=O)CCCCC2SCC3NC(=O)NC32)C(=O)OCc2c1cc1n(c2=O)Cc2cc3ccccc3nc2-1 (stereo unspecified)
active: MDA-MB-468 breast -12.1%
inactive: T-47D breast 33.7% | BT-549 breast 49.4% | MDA-MB-435 melanoma 70.1% | SW-620 colon 51.5% | MCF7 breast 26.5% | HCT-116 colon 53.8% | HCC-2998 colon 78.7% | KM12 colon 79%

COc1ccc2c(c1)C(Sc1ccc(F)cc1)c1c(nc(N)c(C#N)c1N)O2 (stereo unspecified)
inactive: T-47D breast 79% | BT-549 breast 62.1% | MDA-MB-435 melanoma 91% | SW-620 colon 84.7% | MCF7 breast 67.5% | HCT-116 colon 79.9% | HCC-2998 colon 114% | KM12 colon 85% | MDA-MB-468 breast 99.6%

COc1c2c(cc3c1C(CCc1ccccc1)N(C)CC3)OCO2 (stereo unspecified)
active: T-47D breast -22.3% | BT-549 breast -28.8% | MDA-MB-435 melanoma 5.73% | SW-620 colon 1.49% | MCF7 breast -34.4% | HCT-116 colon 3.07% | HCC-2998 colon -31.5% | KM12 colon -28.3% | MDA-MB-468 breast -61.8%

COc1cc(C2CC(c3ccc(Cl)cc3)=Nc3c(N)nc(N)nc3N2)ccc1Oc1nc(Nc2ccc(F)cc2)nc(N(C)C)n1 (stereo unspecified)
active: MCF7 breast 2.22% | HCT-116 colon -5.37% | HCC-2998 colon -3.35% | MDA-MB-468 breast -22.4%
inactive: T-47D breast 71.3% | BT-549 breast 62.4% | MDA-MB-435 melanoma 44% | SW-620 colon 35.5% | KM12 colon 32%

CC1=C(C(=O)Nc2ccccc2)C(c2cccc(Cl)c2Cl)n2c(nc3ccccc32)N1 (stereo unspecified)
inactive: T-47D breast 67.4% | BT-549 breast 71% | MDA-MB-435 melanoma 26.5% | SW-620 colon 56.5% | MCF7 breast 24.6% | HCT-116 colon 29.6% | HCC-2998 colon 25.6% | KM12 colon 32.9%
active: MDA-MB-468 breast -32.2%

CN(C)c1nc(NCCNS(=O)(=O)c2ccc(C(=O)/C=C/c3ccc(Cl)cc3)cc2)nc(N2CCOCC2)n1
inactive: T-47D breast 10.3% | BT-549 breast 12.8%
active: MDA-MB-435 melanoma -53.6% | SW-620 colon -66.9% | MCF7 breast -67% | HCT-116 colon -95.5% | HCC-2998 colon -94.4% | KM12 colon -76.9% | MDA-MB-468 breast -83.2%

O=C1NC(=S)/C(=C/c2cn(-c3ccccc3)nc2-c2ccccc2)S1
inactive: MDA-MB-435 melanoma 24.6% | SW-620 colon 39.3% | HCT-116 colon 18.6% | HCC-2998 colon 29.2% | KM12 colon 19.4% | MDA-MB-468 breast 22.3%
active: T-47D breast 0.334% | BT-549 breast -9.85% | MCF7 breast 3.28%

Cc1cc(C(NC(=O)C2CC3(CC(Nc4cccc5c4C(=O)N(C4CCC(=O)NC4=O)C5=O)C3)C2)c2ccc3c(c2)OC(F)(F)O3)c(O)c2ncccc12 (stereo unspecified)
active: BT-549 breast 9.92% | MCF7 breast 8.12% | MDA-MB-468 breast -30.6%
inactive: T-47D breast 11.5% | MDA-MB-435 melanoma 28.5% | SW-620 colon 25.6% | HCT-116 colon 15.6% | HCC-2998 colon 36.6% | KM12 colon 17.5%

O=C(Nc1ccc(Br)cc1)Nc1ccc(-c2ccc3c(c2)NC(=O)/C3=C\c2ccc[nH]2)cc1
inactive: T-47D breast 12.1% | BT-549 breast 17.2% | MDA-MB-435 melanoma 39.7% | SW-620 colon 21% | HCT-116 colon 35% | HCC-2998 colon 38.8%
active: MCF7 breast 8.33% | KM12 colon -22.6% | MDA-MB-468 breast -5%

COc1cc2cc(C(=O)N3C[C@@H](CCl)c4c3cc(OC(=O)N(CCC(=O)N3CCN(C)CC3)[C@H]3CCSSC3)c3ccccc43)[nH]c2c(OC)c1OC
active: T-47D breast 8.8% | BT-549 breast -81.1% | MDA-MB-435 melanoma -48.5% | SW-620 colon -42.4% | MCF7 breast -79.9% | HCT-116 colon -41.4% | HCC-2998 colon -94.3% | KM12 colon -29% | MDA-MB-468 breast -91.5%

O=C1C=CC(=CC=C2N(Cc3ccc4ccccc4c3)c3ccccc3N2Cc2ccc3ccccc3c2)C=C1
5.78% (active) and 27.5% (inactive): T-47D breast
9.59% (active) and 29.8% (inactive): BT-549 breast
active: MDA-MB-468 breast -48.9% and -28.9%
inactive: SW-620 colon 29.1% and 19.4% | MCF7 breast 15.7% and 14.1% | HCT-116 colon 10.7% and 14.7% | HCC-2998 colon 21.1% and 33.1% | KM12 colon 33.8% and 11.2%
12.5% (inactive) and 8.75% (active): MDA-MB-435 melanoma

Cc1ccc(C(=O)Nc2cc(-n3ccnc3)cc(C(F)(F)F)c2)cc1-n1cc(-c2cnc3cccnn23)nn1
inactive: T-47D breast 113% | BT-549 breast 247% | MDA-MB-435 melanoma 63.4% | SW-620 colon 81.9% | MCF7 breast 101% | HCT-116 colon 55.1% | HCC-2998 colon 86.3% | KM12 colon 80.1% | MDA-MB-468 breast 121%

COc1ccc2ccccc2c1/C=C1\SC(=Nc2ccc(O)cc2)NC1=O
active: BT-549 breast -22.6% | MCF7 breast 9.63% | HCT-116 colon 2.32% | HCC-2998 colon -0.301% | MDA-MB-468 breast -34.7%
inactive: T-47D breast 36.4% | MDA-MB-435 melanoma 10.9% | SW-620 colon 35.4% | KM12 colon 17.3%

Cc1nc(N)ncc1-c1ccc2ncnc(N3CCc4cc(F)c(Cl)cc43)c2c1
active: MDA-MB-468 breast -22.5%
inactive: T-47D breast 28.1% | BT-549 breast 66.8% | MDA-MB-435 melanoma 94.6% | SW-620 colon 85.2% | MCF7 breast 41.7% | HCT-116 colon 70.4% | HCC-2998 colon 80.7% | KM12 colon 88.2%

Cc1cc(C(NC(=O)CCCCCNc2cccc3c2C(=O)N(C2CCC(=O)CC2=O)C3=O)c2cccc(N(C)C)c2)c(O)c2ncccc12 (stereo unspecified)
active: T-47D breast 4.11% | BT-549 breast -8.92% | MDA-MB-468 breast -24.4%
inactive: MDA-MB-435 melanoma 36.1% | SW-620 colon 23.7% | MCF7 breast 10.9% | HCT-116 colon 13.8% | HCC-2998 colon 14.6% | KM12 colon 15.3%
